tested on: Pseudomonas aeruginosa PA14 wild type; assay: respiration area under curve with compound as sole nitrogen source, 24 h (OmniLog AUC (arbitrary units)); higher = more respiration / better utilisation as nitrogen source, active = 2000 or more
Method: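 Biolog Phenotype MicroArray plates PM6-PM8: each di/tripeptide is the sole nitrogen source (IF-0 medium with succinate/ferric citrate and dye mix A). Tetrazolium reduction was read in the OmniLog every 15 min for 24 h at 37°C and summarised as area under the respiration curve (arbitrary units). The paper counts values below 2000 as no respiration and above 8000 as solid respiration. Replicate datasets are averaged.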

| SMILES | respiration area under curve |
| --- | --- |
| C[C@@H](O)[C@H](N)C(=O)N[C@@H](CCC(=O)O)C(=O)O (plate: PM7) | 7240 (active) |
| O=C(O)CC[C@H](NC(=O)[C@@H]1CCCN1)C(=O)O (plate: PM8) | 7660 (active) |
| CC[C@H](C)[C@H](N)C(=O)N[C@@H](C)C(=O)O (plate: PM6) | 5290 (active) |
| C[C@H](N)C(=O)N[C@@H](C)C(=O)N[C@@H](C)C(=O)O (plate: PM8) | 10400 (active) |
| CC[C@H](C)[C@H](N)C(=O)NCC(=O)O (plate: PM6) | 4940 (active) |
| CC[C@H](C)[C@H](NC(=O)[C@@H](N)CCCN=C(N)N)C(=O)O (plate: PM6) | 9540 (active) |
| C[C@@H](O)[C@H](N)C(=O)NCC(=O)O (plate: PM7) | 8140 (active) |
| C[C@@H](O)[C@H](N)C(=O)N[C@@H](CO)C(=O)O (plate: PM8) | 7920 (active) |
| CC(C)C[C@H](N)C(=O)N[C@@H](CO)C(=O)O (plate: PM7) | 13500 (active) |
| NCC(=O)N[C@@H](CC(=O)O)C(=O)O (plate: PM8) | 5610 (active) |
| NC(=O)C[C@H](N)C(=O)N[C@@H](CCC(=O)O)C(=O)O (plate: PM6) | 5930 (active) |
| CC[C@H](C)[C@H](N)C(=O)N1CCC[C@H]1C(=O)O (plate: PM6) | 7460 (active) |
| CC(C)[C@H](N)C(=O)N[C@@H](CCCN=C(N)N)C(=O)O (plate: PM7) | 14300 (active) |
| N[C@@H](CCC(=O)O)C(=O)N[C@@H](CCC(=O)O)C(=O)O (plate: PM6) | 248 (inactive) |
| N[C@@H](Cc1c[nH]c2ccccc12)C(=O)N[C@@H](Cc1ccc(O)cc1)C(=O)O (plate: PM7) | 1070 (inactive) |
| N[C@@H](Cc1c[nH]c2ccccc12)C(=O)N[C@@H](CO)C(=O)O (plate: PM7) | 4810 (active) |
| NCC(=O)N[C@H](CO)C(=O)O (plate: PM8) | 641 (inactive) |
| CC(C)[C@H](N)C(=O)N1CCC[C@H]1C(=O)O (plate: PM8) | 12700 (active) |
| O=C(O)[C@H](CO)NC(=O)[C@@H]1CCCN1 (plate: PM8) | 8750 (active) |
| NC(=O)CC[C@H](NC(=O)[C@@H]1CCCN1)C(=O)O (plate: PM7) | 9790 (active) |

| SMILES | respiration area under curve |
| --- | --- |
| CC(C)[C@H](NC(=O)CN)C(=O)O (plate: PM6) | 4270 (active) |
| CC(C)C[C@H](NC(=O)[C@@H](N)[C@@H](C)O)C(=O)O (plate: PM7) | 7920 (active) |
| CSCCC(NC(=O)C(N)CC(C)C)C(=O)O (stereo not given) (plate: PM6) | 3040 (active) |
| CC[C@H](C)[C@H](NC(=O)[C@@H](N)C(C)C)C(=O)O (plate: PM7) | 9390 (active) |
| N[C@@H](Cc1ccccc1)C(=O)N[C@@H](CO)C(=O)O (plate: PM7) | 7630 (active) |
| N[C@@H](CC(=O)O)C(=O)N[C@@H](Cc1ccccc1)C(=O)O (plate: PM6) | 3070 (active) |
| CC(C)C[C@H](NC(=O)[C@@H](N)CCCN=C(N)N)C(=O)O (plate: PM6) | 9430 (active) |
| CC[C@H](C)[C@H](N)C(=O)N[C@@H](CCSC)C(=O)O (plate: PM6) | 1290 (inactive) |
| CC(C)[C@H](NC(=O)[C@@H](N)CC(=O)O)C(=O)O (plate: PM6) | 4290 (active) |
| CSCC[C@H](N)C(=O)N[C@@H](Cc1ccc(O)cc1)C(=O)O (plate: PM8) | 1560 (inactive) |
| CSCCC(N)C(=O)NC(CCCN=C(N)N)C(=O)O (stereo not given) (plate: PM7) | 14600 (active) |
| N[C@@H](CCC(=O)O)C(=O)N[C@@H](CC(=O)O)C(=O)O (plate: PM6) | 12 (inactive) |
| N[C@@H](Cc1ccc(O)cc1)C(=O)N[C@@H](Cc1ccc(O)cc1)C(=O)O (plate: PM7) | 7080 (active) |
| N[C@@H](Cc1ccc(O)cc1)C(=O)NCC(=O)O (plate: PM7) | 9630 (active) |
| N[C@@H](Cc1ccccc1)C(=O)N[C@@H](CCC(=O)O)C(=O)O (plate: PM8) | 2920 (active) |
| CSCC[C@H](NC(=O)[C@@H](N)Cc1ccccc1)C(=O)O (plate: PM8) | 1220 (inactive) |
| NC(N)=NCCC[C@H](NC(=O)[C@@H]1CCCN1)C(=O)O (plate: PM8) | 12100 (active) |
| CSCC[C@H](NC(=O)[C@H](C)N)C(=O)O (plate: PM8) | 6360 (active) |
| N[C@@H](Cc1ccccc1)C(=O)N[C@@H](Cc1ccc(O)cc1)C(=O)O (plate: PM8) | 2350 (active) |
| CC(C)[C@H](N)C(=O)N[C@@H](Cc1ccc(O)cc1)C(=O)N[C@H](C(=O)O)C(C)C (plate: PM8) | 8370 (active) |

Source: the supplement of paper PMC4206461
